Bioassay records as filed in PubChem.
Tb PFK block = T. brucei PFK enzyme inhibition; O15648; T. brucei PFK, ADP-Glo luminescence; Potency, µM (highest dose often 57.5 µM), for the others: at the highest dose activity, negative = inhibition, usual class: inhibitors; actives 0.17% (n = 330,000); AID 485367;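 further: potency means the concentration at half of the fitted maximal effect; 0% = uninhibited 1x PFK enzyme wells and -100% = no-enzyme wells; nearly all actives have a fitted effect of over 60% in size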
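Compounds were pin-transferred as a titration series up to 57 uM into substrate buffer (0.5 mM F6P, 0.1 mM ATP, pH 8.0), then 1.25 nM PFK was added and reactions ran 45 min before ADP-Glo detection.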
Chronic BCR inh = chronic active BCR signaling inhibition | Potency, µM (top dose mostly 46.1 µM), without a hit: at the top dose activity change, negative = inhibition, actives largely listed as inhibitors | actives 0.05% (n = 340,000) | ABC-DLBCL IkBa-CBG/CBR reporter, luminescence ratio, 4 h; active means well fitted inhibition curve with a large enough effect in the signal ratio, with a control signal flat, not every such curve was filed as active; inconclusive means small, poorly fitted or top-dose-only effect, or effect the other way, or a change in a side signal; the % refers to the signal ratio;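 further: potency means the concentration at half of the fitted maximal effect; plate controls were basal doxycycline-induced cells for no effect and cells given 10 µM MG132 for full effect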
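Compounds up to 46 uM were incubated four hours with TMD8 cells whose green CBG68 luciferase is fused to IkappaBalpha; red CBR luminescence normalised the signal, and concentration-effect curves were fitted to fusion, red and ratio data.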
Pin1 inhibitor = human Pin1 inhibition; AID 504891; Q13526; actives 0.009% (n = 390,000); Pin1 FP peptide displacement, HiFluor488, 10 min; Potency, µM (doses to about 115 µM), without a hit: at the top dose activity, negative = inhibition, hits mostly inhibitors; active means well fitted inhibition curve with a large enough effect in the polarisation, with a control signal flat, not every such curve was filed as active; inconclusive means small, poorly fitted or top-dose-only effect, or effect the other way, or a change in a side signal; inactive means no such curve, though single readings can be large or run the other way; the % refers to the polarisation; further: potency means the concentration at half of the fitted maximal effect
Target sequence (Q13526 whole entry, looked up): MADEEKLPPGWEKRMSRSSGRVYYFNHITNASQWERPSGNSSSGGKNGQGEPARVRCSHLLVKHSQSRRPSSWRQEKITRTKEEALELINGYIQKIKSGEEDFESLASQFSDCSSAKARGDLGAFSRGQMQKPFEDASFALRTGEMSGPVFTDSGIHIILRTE
Tb PGK inh = T. brucei PGK inhibition; AID 602233; actives 0.043% (n = 380,000); Potency, µM (doses to about 57.5 µM), without a hit: top-dose activity change, negative = inhibition, usual class: inhibitors; P07378; PGK/GAPDH coupled, Kinase-Glo luminescence, 60 min; further: potency means the concentration at half of the fitted maximal effect; nearly all actives have a fitted effect of over 60% in size
Target sequence (P07378 whole entry, looked up): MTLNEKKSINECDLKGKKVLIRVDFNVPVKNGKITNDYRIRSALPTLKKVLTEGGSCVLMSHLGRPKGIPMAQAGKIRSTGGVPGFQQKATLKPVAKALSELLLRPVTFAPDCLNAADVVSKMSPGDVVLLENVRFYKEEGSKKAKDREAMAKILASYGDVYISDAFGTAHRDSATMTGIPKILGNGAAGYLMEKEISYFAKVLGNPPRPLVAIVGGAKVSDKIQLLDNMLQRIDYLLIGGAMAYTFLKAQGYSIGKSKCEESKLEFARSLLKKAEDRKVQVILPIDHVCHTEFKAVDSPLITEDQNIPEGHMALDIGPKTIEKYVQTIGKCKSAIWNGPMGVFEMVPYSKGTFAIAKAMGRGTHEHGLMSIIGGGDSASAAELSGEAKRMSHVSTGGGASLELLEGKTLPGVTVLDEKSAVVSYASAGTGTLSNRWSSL
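Recombinant glycosomal PGK reaction used 1,3-bisphosphoglycerate generated in-well by GAPDH (100nM final) in 100mM TEA pH 7.6, 5mM MgCl2, 0.01% Tween-20. After 60 minutes at room temperature, ATP was read by Kinase-Glo Plus luminescence end-point.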
PI4K2A inh = PI4K2A (human) kinase inhibition | purified PI4K2A, ADP-Glo luminescence, 1 h; stronger effect = lower value | AID 1346378 | Q9BTU6 | actives 0.13% (n = 420,000) | activity change, negative = inhibition, % at 76.9 µM; in the data active means activity change below about -50%; inconclusive means mostly about -30% to -49%;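 further: -100% = wells without enzyme as full effect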
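In this quantitative HTS, ADP production by PI4K2A was quantified luminescently after 1 h at ambient temperature; 100 microM adenosine served as plate-quality control.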
* = called active by the depositor; i = inactive; u = inconclusive; x = no result shown; ! = repeats disagree; [ ] = remark or other dose. Only some compounds are listed: those with a hit (about 0.34% of all), similar ones and a draw of the others. Unless noted, the call rests on the fitted dose curve; in most records, active means well fitted curve in the direction sought with a large enough effect; inconclusive means small, poorly fitted or top-dose-only effect, or another doubt; inactive means no such curve, though single readings can be large; an effect the other way counts as inactive or inconclusive. Unless noted, on the % scale 0 is the no-effect control and ±100 the full control effect.

SMILES | Tb PFK block | Chronic BCR inh | Pin1 inhibitor | Tb PGK inh | PI4K2A inh
Cc1cc2c(s1)c(/C=N/O)c(C(=O)NCc1ccccc1F)n2C | x | x | 0.4% | x | x
C[C@@H](O[C@H]1OCCN(Cc2n[nH]c(=O)[nH]2)[C@H]1c1ccc(F)cc1)c1cc(C(F)(F)F)cc(C(F)(F)F)c1 | x | x | x | x | -3.9
COc1ccccc1N=Cc1c(C)[nH]n(-c2ccc(C)cc2C)c1=O | 2.4% | 16.3% | -0.9% | -13.4% | 3.4
COc1ccccc1N1CCN(c2nc(N)c(C#N)c(CC#N)c2C#N)CC1 | -2.6% | u | u | -5.8% | 5.4
Nc1ccc(C(=O)O)c(O)c1 | 0.7% | u | -10.5% | 9.3% | 1.5
Cc1cc(/C=C2\C(=O)NC(=O)N(c3ccc(Br)cc3)C2=O)c(C)n1-c1cc(C(=O)O)cc(C(=O)O)c1 | -20.5% | 2.1% | u | 14.1µM* | -14.9
CC(CC1c2ccccc2CCc2ccccc21)CN(C)C (centres undefined) | x | x | x | x | 0.2
CCC(=O)Oc1ccc(-c2nc(-c3cccnc3)no2)cc1 | -10.0% | u | 0.5% | u | -55.2*
O=C(Nc1cccc(-c2cnc3ccccc3n2)c1)c1ccco1 | -14.2% | u | 0.8% | -9.3% | 8.5
COc1cc(C(c2c(C)[nH]n(-c3ccccc3)c2=O)c2c(C)[nH]n(-c3ccccc3)c2=O)cc(OC)c1OC | 24.5% | u | 9.1% | -3.3%[11.5 µM] | u
COC(=O)c1cc(S(=O)(=O)N2CCOCC2)c(Cl)cc1N1CCOCC1 | 3.0% | -18.0% | -3.2% | -4.0% | 3.4
Cc1nc(NC(=O)c2cncc(Br)c2)ccc1Br | -4.9% | 3.6% | 13.3% | -0.2% | -2.6
Cc1ccc(-c2nc(-c3cccnc3)no2)cc1 | x | x | 4.8% | -5.8% | -9.6
CCc1ccc(S(=O)(=O)/N=C2\C=CC(=O)c3ccccc32)cc1 | -12.5% | -1.0% | x | x | x
COCCNC(=S)N/N=C(\C)CCc1ccc2c(c1)OCO2 | -9.0% | 20µM* | -6.3% | -1.4% | 0.9
COc1cc2c(C#N)c(N3CCN(C)CC3)nc(N)c2c(N)n1 | -0.4% | -26.4% | x | x | x
COc1cc2c(C#N)c(N3CCCC3)nc(N)c2c(N)n1 | 1.4% | u | u | u | -55.4*!
CC1=CC(C)(C)N2C(=O)C(=O)c3cc(OC(=O)c4ccco4)cc1c32 | -2.1% | 11.2µM* | 6.5% | i | 15.4
O=C(O)c1cccc2cccc(-c3c4ccc(=O)c(O)c-4oc4c(O)c(O)ccc34)c12 | x | x | x | 2.51µM* | -55.3*
O=C(O)c1cccc2cc(-c3ccccc3)oc(=O)c12 | 17.6% | 3.5% | -7.8% | -3.4% | -6.4
COc1ccc(C)cc1NC(=O)C(OC(=O)CNC(=O)c1ccccc1)c1ccccc1 (centres undefined) | x | x | -1.3% | x | x
N#Cc1nc(Nc2cc(F)cc(F)c2)nc(Nc2cc(F)cc(F)c2)n1 | x | x | 46.8% | x | x
CC(C)(C)NNC(=S)Nc1cccc(C(F)(F)F)c1 | -3.9% | 7.94µM* | -7.5% | i | -0.9
CC(C)N(C(=O)Nc1ccc2nsnc2c1)C(C)C | -30.6% | u | x | -25.6% | -68.1*
N=c1c2c(ncn1-c1ccccc1)Oc1ccc3ccccc3c1C2c1ccc2c(c1)OCO2 (centres undefined) | x | x | 84.3% | x | x
SMILES | Tb PFK block | Chronic BCR inh | Pin1 inhibitor | Tb PGK inh | PI4K2A inh
O=C(CSc1nc(-c2ccccc2)nc2c1Cc1ccccc1O2)Nc1ccc(C(=O)O)cc1 | u | 6.9% | u | u | -1.2
COc1ccc(N(C)C(=O)Nc2ccc3nsnc3c2)cc1 | -3.7% | -0.6% | u | -2.0% | 1.0
COc1cc2c(C#N)c(N3CCN(c4ccccc4OC)CC3)nc(N)c2c(N)n1 | -2.1% | u | 4.6% | 6.8% | -54.7*
Cc1c(Cl)cccc1NC(=S)N=Nc1c(O)n(CN2CCOCC2)c2ccccc12 | 7.1% | 7.31µM* | 2.9% | -6.0% | -7.2
CCCNC(=S)Nc1cccc(C(F)(F)F)c1 | -9.1% | 6.0% | -2.6% | -5.7% | -3.1
O=C(CSc1nc(-c2ccc(F)cc2)nc2c1Cc1ccccc1O2)Nc1ccc(C(=O)O)cc1 | u | 4.5% | u | 15.8µM* | -1.1
O=C(Oc1ccc(-c2cnc3ccccc3n2)cc1)c1ccco1 | 0.0% | u | -8.7% | u | -77.3*
Nc1ccc(N)c(C(=O)O)c1 | u | 14.5% | u | u | -66.0*
COc1cc(O)c(C(C)=O)c(CC(=O)O)c1 | -3.1% | 0.6% | x | 15.8µM* | -9.9
O=c1c2ccccc2nc2sc(NCc3ccc(Cc4ccccc4)cc3)nn12 | x | x | 7.6% | x | x
O=c1c2ccccc2nc2sc(Nc3ccc4c(c3)CNC4)nn12 | x | x | 0.3% | x | x
COC(=O)c1cc(C)nc2c1C(=O)C(=O)C=C2N1CCOCC1 | -5.0% | u | x | u | -83.1*
Cc1ccc(Nc2nn3c(=O)c4ccccc4nc3s2)cc1C | x | x | 4.2% | x | x
CCc1nn2c(=O)cc(NC3CNC3)nc2s1 | x | x | 40.3% | x | x
Oc1c(N=NC(=S)Nc2ccccc2F)c2ccccc2n1Cc1ccccc1Cl | -2.4% | u | 5.8% | -5.1% | -8.4
Cc1nc(NC(=O)c2cnccn2)ccc1Br | -1.5% | 1µM* | 0.2% | 1.6% | -4.0
COc1cccc(C2c3c(ncn(-c4ccccc4C)c3=N)Oc3ccc4ccccc4c32)c1 (centres undefined) | x | x | 14.7% | x | x
O=C(NCc1ccccc1)n1cc(P(=S)(c2ccccc2)c2ccccc2)c2ccccc21 | x | x | 0.3% | x | x
Cc1cc(Br)ccc1-n1[nH]c(C)c(C=Nc2cccc3nsnc23)c1=O | -5.9% | 5.5% | u | -9.8% | -54.3*
Cc1nn(-c2ccccc2)c(C)c1/C=N/NC(=O)c1cc(-c2cccs2)[nH]n1 | 1.2% | 18.4µM* | 15.6% | -2.1% | 8.5
CCC(=O)Oc1ccc(-c2cnc3ccccc3n2)cc1 | -14.9% | u | 6.6% | x | -65.1*
CCOc1ccc(C(c2c(C)[nH]n(-c3ccccc3)c2=O)c2c(C)[nH]n(-c3ccccc3)c2=O)cc1OC | x | x | u | 10.8% | -57.6*
